Results published in PubChem BioAssay AID1851 (National Center for Advancing Translational Sciences (NCATS), 2009).
The whole screen tested about 16,000 compounds, of which about 5,700 (36%) were called active. Inconclusive results (about 24%) are left out. The call rests on the fitted dose curve; in most records, active means well fitted curve in the direction sought with a large enough effect; inconclusive means small, poorly fitted or top-dose-only effect, or effect the other way; inactive means no such curve, though single readings can be large or run the other way. The list shows a part of the results.

These compounds were tested against Cytochrome P450 1A2 (Homo sapiens) (UniProt P05177) (assay: Cytochrome panel assay with activity outcomes). Details: recombinant CYP, pro-luciferin dealkylation, luminescence, p450-cyp1a2; series mostly up to 57.1 µM.
On the % scale 0 is the no-effect control and ±100 the full control effect.

Chain of Cytochrome P450 1A2 (Homo sapiens) (P05177 whole entry, looked up): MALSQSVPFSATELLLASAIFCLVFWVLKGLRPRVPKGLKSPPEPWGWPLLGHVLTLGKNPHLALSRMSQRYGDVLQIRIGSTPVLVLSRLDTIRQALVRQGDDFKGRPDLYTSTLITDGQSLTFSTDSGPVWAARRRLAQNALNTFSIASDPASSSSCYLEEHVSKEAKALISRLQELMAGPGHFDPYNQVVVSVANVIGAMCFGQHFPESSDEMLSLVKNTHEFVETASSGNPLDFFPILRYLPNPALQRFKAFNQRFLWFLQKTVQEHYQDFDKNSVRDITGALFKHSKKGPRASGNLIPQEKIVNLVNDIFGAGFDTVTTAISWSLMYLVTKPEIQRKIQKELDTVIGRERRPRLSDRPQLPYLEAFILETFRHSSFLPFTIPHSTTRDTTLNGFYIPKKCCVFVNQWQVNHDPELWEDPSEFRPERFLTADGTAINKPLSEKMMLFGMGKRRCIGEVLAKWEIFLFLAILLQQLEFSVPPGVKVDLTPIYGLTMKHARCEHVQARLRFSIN

AC50, active:
Cc1cc(C)n2nc(SCc3cc(=O)oc4ccc5ccccc5c34)nc2n1 5.62 µM
Cc1ccc2nc(Cc3ccc(N)cc3)[nH]c2c1 3.98 µM
C=CCn1c(NCc2ccccc2)nc2ccccc21 10 µM
O=C1c2cccc3cccc(c23)C(=O)N1CC1CCN(CC(O)COc2ccc3ccccc3c2)CC1 (centres undefined) 0.562 µM
Cc1sc(NC(=O)C(C)C)c(C(=O)Nc2ccccc2)c1C 1.26 µM
COCCn1c(=O)c(-c2ccc(Cl)cc2)nc2cnc(N(C)C)nc21 1 µM
Cc1cc(C)nc(SCC(=O)N/N=C\c2sccc2C)n1 12.6 µM
Cc1cnc(CNc2ccnc(-c3c(C)noc3C)n2)cn1 12.6 µM
Cc1cccc(C2NC(=O)c3c(sc(C)c3C)N2)c1O (centres undefined) 3.55 µM
COc1ccc(-c2cc(C(=O)NCc3cccnc3)no2)cc1OC 20 µM
CNC(=S)NNC(=O)c1sccc1OCc1ccc(C)cc1 5.01 µM
CCCn1nnnc1NC(=O)COc1ccc(Cl)cc1C 14.1 µM
CCCN1CCC(=NNC(=O)c2ccc(Br)o2)CC1 8.91 µM
CCCCOC(=O)Nc1ccccc1C(=O)OC 2 µM
COc1cc(C(=O)Nc2cc(C(F)(F)F)ccc2Cl)cc(OC)c1OC 5.01 µM
O=C(N/N=C/c1ccc(OCc2ccccc2)cc1)c1cccs1 3.16 µM
COc1ccccc1/C=C/C=N/N1CCN(Cc2cccc3ccccc23)CC1 7.08 µM
COc1ccc(C=O)cc1COc1ccc(C)cc1[N+](=O)[O-] 1.12 µM
COCCNC(=O)c1cc(-c2cccc(OC)c2)on1 12.6 µM
COc1ccc(CNc2ccnc(-c3c(C)noc3C)n2)c(OC)c1 1.26 µM
CN(C)c1ccc(-c2nc(NC3CCNCC3)c3ccccc3n2)cc1 15.8 µM
O=C(NCc1ccccc1)c1cccc(COc2cccc(Cl)c2)c1 17.8 µM
COc1ncc2ncc(=O)n(Cc3ccc(F)cc3)c2n1 12.6 µM
COc1ccc(CNc2ccnc(-c3cccc(NS(C)(=O)=O)c3)n2)c(OC)c1 15.8 µM
CCNc1ncc2nc(-c3cccs3)c(=O)n(CCC#N)c2n1 3.16 µM
CC1(C)C(=O)NC2=C1C(=O)C(=O)c1ccccc12 3.16 µM
COc1ccc2oc(C(=O)c3ccccc3)c(N)c2c1 1.26 µM
COc1ccc(-n2nnnc2SCC(=O)Nc2ccccc2)cc1 6.31 µM
CCOC(=O)N1N=C(c2ccccc2)CC1(O)C(F)(F)F (centres undefined) 15.8 µM
CCC(C)(C)N=C(NC#N)Nc1cccnc1 12.6 µM
COc1ccc(NC(=O)c2ncn[nH]2)cc1 11.2 µM
Cc1cccc(CNc2cc(-c3ccc(C(=O)N(C)C)cc3)ncn2)c1 15.8 µM
O=C(c1ccc(COc2ccc(F)cc2)o1)n1cccn1 10 µM
Cc1cnc(CNc2ccnc(-c3ccc(N(C)C)cc3)n2)cn1 2.51 µM
CC/C(=N/Nc1ccccc1)c1cnnc(SC)n1 10 µM
Cc1cc([N+](=O)[O-])c(C)c(Br)c1C 1 µM
COc1cccc(-c2cncnc2NCCc2c[nH]c3ccc(OC)cc23)c1 2 µM
CN(C)c1ccc(-c2cncnc2Nc2ccc(F)cc2)cc1 0.501 µM
Cc1cnc(CNc2ncncc2-c2ccccc2Cl)cn1 15.8 µM
Cc1nc2cnc(Oc3cccc(Cl)c3)nc2n(CCc2ccccc2)c1=O 12.6 µM
Cc1nc2cnc(Oc3ccccc3)nc2n(C2CC2)c1=O 10 µM
CN(C)c1ncc2nc(CCc3ccccc3)c(=O)n(CCC#N)c2n1 2 µM
CCC1=NN(C(=O)CCc2ccccc2)C(O)(C(F)(F)F)C1 (centres undefined) 11.2 µM
CCOc1cc(/C=C2\N=C(C)OC2=O)cc(Br)c1OCC(=O)OC 17.8 µM

AC50, inactive:
O=C(O)CCC(=O)N1CCC[C@H]1C(=O)O
O=C(O)CSc1cc(C(F)(F)F)nc(-c2ccccn2)n1
COc1ccc(C(Cl)=C(c2ccc(OC)cc2)c2ccc(OC)cc2)cc1
O=C(Nc1cccc(F)c1)N1CCCC2(CCN(C(=O)c3cnccn3)CC2)C1
CCN(CC)S(=O)(=O)N1CCC(C(=O)NCc2ccc(C)cc2)CC1
COC(=O)c1ccc(Oc2coc3cc(OCc4cnn(-c5ccccc5)c4)ccc3c2=O)cc1
COC(=O)c1ccccc1NC(=O)C1CCN(C(=O)c2ccc(OC)cc2)CC1
COCC(=O)N1CCC2(CC1)CCN(c1ncccn1)CC2
COc1ccc(C(=O)N2CCC3(CCCN(Cc4ccncc4)C3)CC2)cc1
O=C(O)C1=CCNCC1
CN(CCOc1ccc(C[C@H](Nc2ccccc2C(=O)c2ccccc2)C(=O)O)cc1)c1ccccn1
Cc1ccc(C(=O)NC(=S)Nc2cccc3nsnc23)cc1
CCOC(=O)Cc1cc(=O)n2[nH]c(C)c(C#N)c2n1
O=C(Cn1ccnc1[N+](=O)[O-])NCCO
COc1ccc(N2CCN(C(=S)Nc3cccc(C)c3)CC2)cc1
CC1(C)CC(=O)C(CCC(=O)c2ccccc2)C(C)(C)N1 (centres undefined)
CCCSc1nc(SCC(=O)NCc2ccccc2)c2c3c(sc2n1)COC(C)(CC)C3 (centres undefined)
CCCNC(=O)NS(=O)(=O)c1ccc(Cl)cc1
CN1CCN(C(=O)c2ccc3c(=O)n4c(nc3c2)CCCCC4)CC1
COCCNC(=O)CSc1nc2cc(OC)c(OC)cc2c(=O)n1Cc1ccco1
CN1CCN(c2ncc3nc(-c4cc(F)cc(F)c4)c(=O)n(CCc4ccccc4)c3n2)CC1
O=S(=O)(c1ccccc1)N1CCC2(CCCN(Cc3nccs3)C2)CC1
CC1CCCC(NC(=O)C2CCN(S(=O)(=O)N3CCOCC3)CC2)C1C (centres undefined)
CCCC[C@@H]1C[C@H]1C(NC(=O)Cc1ccccc1)c1ccc(-c2ccccc2)cc1 (some centres undefined)
O=S(=O)(c1ccccc1)c1cnn2c(C(F)(F)F)cc(-c3ccccc3)nc12
O=C(O)CCC(=O)CCC(=O)c1ccccc1
NS(=O)(=O)c1cc(C(=O)O)cc(N2CCCC2)c1Oc1ccccc1
CCc1ccc(OCC(=O)Nc2ccc(-c3nc4ccccc4o3)c(O)c2)cc1
O=C(O)CC/C=C\CC[C@H]1[C@@H](N2CCCCC2)[C@@H](O)C[C@@H]1OCc1ccc(-c2ccccc2)cc1
C/C(=N/NC(=O)c1ccc(NC(=O)c2ccc(F)cc2)cc1)c1ccccc1
O=C(O)CC(c1ccccc1)n1cnnn1 (centres undefined)
Cc1ccc(S(=O)(=O)N[C@H](C(=O)N2CCC(C(=O)NCC(=O)O)CC2)C(C)C)cc1
Cc1ccccc1-c1nc(CS(=O)CC(=O)NCCN2CCN(Cc3ccccc3)CC2)c(C)o1 (centres undefined)
Nc1ccc(CCNc2ncnc3c2ncn3[C@@H]2O[C@@H](CO)[C@H](O)[C@@H]2O)cc1
CCOc1ccccc1NC(=O)CCC(=O)O
CN1CCc2c(sc3c2c(=O)n(-c2ccccc2)c2nncn32)C1
CCOc1cc(CC(=O)N[C@@H](CC(C)C)c2ccccc2N2CCCCC2)ccc1C(=O)O
Cc1ccc(C2(C)NC(=O)N(CC(=O)Nc3cc(C)on3)C2=O)cc1 (centres undefined)
Cc1ccc(C(=O)COC(=O)c2ccccc2N2C(=O)C3C4CCC(C4)C3C2=O)cc1C (centres undefined)
CC(=O)OCC(=O)[C@@]1(O)CC[C@@H]2[C@H]3CCC4=CC(=O)C=C[C@]4(C)[C@]3(F)[C@@H](O)C[C@@]21C
Cc1ncc([N+](=O)[O-])n1CC(=O)NCc1ccccc1
Cn1cccc1C(=O)N1CCC2(CC1)CN(Cc1ccc(C#N)cc1)C2
CN1CCC2(CC1)CCN(C(=O)c1cc(C(F)(F)F)cc(C(F)(F)F)c1)CC2

activity, negative = inhibition, inactive:
CC(=O)OC[C@H]1O[C@@H](O/N=C\[C@@H](C)[C@H](OCc2ccccc2)C(C)C)[C@H](OC(C)=O)[C@@H](OC(C)=O)[C@H]1OC(C)=O -8.7% [at 11.4 µM]
C[C@@H]1CCCN(CP(=O)(c2ccccc2)c2ccccc2)C1 -3.49% [at 11.4 µM]
NC(=O)c1cc[n+](CC2=C(C(=O)[O-])N3C(=O)[C@@H](NC(=O)Cc4cccs4)[C@@H]3SC2)cc1 -15.1% [at 25.6 µM]
C[C@@]1(O)CCOC(=O)C1 -3.08% [at 25.6 µM]
Cc1cc(CN2CCCCC2)c(O)c(CN2CCCCC2)c1 -18.8% [at 2.29 µM]
CN(C)CCCNc1cc(O)c2c(c1O)C(=O)c1ccccc1C2=O -23.1% [at 2.29 µM]
O=C(O)c1ccc([N+](=O)[O-])c(P(=O)(O)O)c1 -9.8% [at 11.4 µM]
COc1ccc(COC(=O)N/N=C2/C[C@@H](O)[C@@H](O)[C@@H]3[C@H]4C(=O)N(c5ccc(F)cc5F)C(=O)[C@@H]4CC[C@H]23)cc1 -6.28% [at 11.4 µM]
O=C(O)Cn1ccnc1[N+](=O)[O-] -3.98% [at 11.4 µM]
O=C(N/N=C1/C[C@@H](O)[C@@H](O)[C@@H]2[C@H]3C(=O)N(c4ccc(F)cc4F)C(=O)[C@@H]3CC[C@@H]12)OCc1ccccc1 -2.1% [at 11.4 µM]
C=CC[C@@H]1C=C[C@H](O/N=C(\C)CCN2CCc3nc(-c4ccccc4)c(-c4ccccc4)cc3C2)[C@H](CO)O1 5.54% [at 11.4 µM]
O=C(O)[C@@H](O)[C@@H](O)[C@@H](O[C@H]1O[C@@H](CO)[C@@H](O)[C@@H](O)[C@@H]1O)[C@@H](O)CO -1.8% [at 25.6 µM]
